# Only some compounds are listed: those with a hit (about 8.1% of all), similar ones and a draw of the others.
# ELG1 repair inh: qHTS screen for small molecules that inhibit ELG1-dependent DNA repair in human embryonic kidney (HEK293T) cells expressing luciferase-tagged ELG1; HEK293T ELG1-luciferase reporter, luminescence, 16 h; DNA damage induced by 5-fluorouridine; Potency, µM (highest dose often 46.1 µM), hits mostly inhibitors; 2.3% of 330,000 active; AID 504467, 2011; also: nearly all actives have a fitted effect of over 55% in size
#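 Luminescence from the luciferase reporter, measured 30 min after ONE-Glo reagent at room temperature, was the read-out. Beforehand, 2,000 cells per well were exposed for 16 hr at 37 °C to 5-fluorouridine together with compound or vehicle.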
# KB-V1 cytotox: qHTS assay for MDR1-selective chemotherapeutics: Primary screen using the drug-selected MDR subline cells KB-V1 | Potency, µM (highest dose often 46.1 µM), most hits filed as cytotoxic | AID 1347076, 2019 | KB-V1 MDR cells viability, CellTiter-Glo, 72 h | 3.4% of 400,000 active; also: nearly all actives have a fitted effect of over 60% in size
#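 Potencies derive from concentration-effect curves fitted to normalized luminescence (CellTiter-Glo) of KB-V1 cells treated for 72 h at 37 degrees C in phenol-red-free DMEM containing 10% FBS.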
# KB-3-1 tox: qHTS assay for MDR1-selective chemotherapeutics: Primary screen using the parental adenocarcinoma cell KB-3-1. KB-3-1 viability, CellTiter-Glo ATP luminescence, 72 h. Potency, µM (series often up to 46.1 µM), hits mostly cytotoxic. 1.4% of 400,000 active; also: nearly all actives have a fitted effect of over 60% in size
#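 Here the drug-naive KB-3-1 line serves as comparator for MDR sub-line selectivity; cells received compound titrations, 72 h at 37 °C, then CellTiter-Glo readout.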
# MCF10A rereplic: A quantitative high throughput screen for small molecules that induce DNA re-replication in MCF 10a normal breast cells; MCF 10A DNA re-replication, Hoechst nuclear intensity, 48 h; Potency, µM (titrated, usually from 46.1 µM), actives largely listed as activators; 2.9% of 350,000 active; also: nearly all actives have a fitted effect of over 50% in size
# SW480 rereplic: A quantitative high throughput screen for small molecules that induce DNA re-replication in SW480 colon adenocarcinoma cells | 1.8% of 340,000 active | SW480 DNA re-replication, Hoechst DNA content imaging, 48 h | Potency, µM (highest dose often 46.1 µM), usual class: activators; also: nearly all actives have a fitted effect of over 55% in size
#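 Compounds, transferred as 23 nL by pin tool, were incubated with cells for 48 hr; DNA content per nucleus was then quantified by Hoechst staining and fluorescence plate imaging.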
# A number is an active result; . = inactive; ? = inconclusive; / = no result given; [ ] = remark or other dose. Calls follow the shape of the dose curve; as a rule, active = well fitted curve in the direction sought with a large enough effect; inconclusive = small, poorly fitted or top-dose-only effect, or another doubt; inactive = no such curve, though single readings can be large; an effect the other way counts as inactive or inconclusive.
SMILES,ELG1 repair inh,KB-V1 cytotox,KB-3-1 tox,MCF10A rereplic,SW480 rereplic
COc1cccc(OCCc2c(C)n[nH]c2C)c1,?,21µM,?,.,.
O=C(Nc1ccccc1Br)c1ccccc1-c1ccccc1,.,?,7.3µM,13µM,16µM
COCCCNC(=O)CSc1nc2sc(C(=O)OC)c(C)c2c(=O)n1N,.,.,.,.,.[1.84 µM]
O=C(Nc1cccc(Cl)c1)c1cnc[nH]1,?,?,.,.,.
COc1ccccc1-c1nnc(Nc2nc3c(OC)cccc3s2)o1,?,?,0.411µM,?,2.31µM
Cc1ccc(C2CC(c3ccccc3)=NN2c2ccc(S(N)(=O)=O)cc2)cc1 (stereo not given),/,.,?,/,/
CC(C)(C)c1nc2ccccc2c2nnc(SCC(=O)Nc3nc4ccccc4s3)n12,.,?,.,.,.
C(=Nc1ccc(/C=C/c2ccnc3ccccc23)cc1)c1cccs1,/,.,?,/,/
CC1CC(C)C(=O)C(C(CC2CC(=O)NC(=O)C2)OC(=O)CC(=O)c2ccccc2)C1 (stereo not given),/,?,2.59µM,?,.
CCCCSC(=S)NC1CCS(=O)(=O)C1 (stereo not given),?,.,.,23.1µM,?
Cc1ccc(NC(=O)c2ccccc2)cc1,?,.,.,.,.
CCC1CSC(Nc2ccc(C(=O)/C=C/c3cccc(C)c3)cc2)=N1 (stereo not given),.,.,?,16µM,?
CC(Sc1nnc(NC2CC2)s1)C(=O)Nc1ccc(S(N)(=O)=O)cc1 (stereo not given),.,.,?,.,.
CCNC(=S)N/N=C(\C)c1cccc(C(F)(F)F)c1,.,?,.,.,.
CC(C)C(=O)N(Cc1cc2ccccc2[nH]c1=O)C(C)C,.,16µM,.,.,.
CCN(CC)C(=O)C1=C(C)N(CCCN2CCCC2=O)C(=O)C(CC(=O)NCC2CCCCC2)C1 (stereo not given),/,.,.,/,/
COc1ccc(/C=C/c2nnc(NC(=O)CSc3ccc(C)cc3)s2)cc1,.,.,?,8.2µM,?
CC(=O)c1c(C)[nH]c(C(=O)Nc2nc(-c3ccc(Cl)cc3)cs2)c1C,?,?,?,23µM,.
CCN(CC)CCCN(C(=O)c1cccs1)c1nc(-c2ccc(OC)cc2)cs1,.,8.2µM,?,?,18µM
COc1ccc(CCNC(=O)c2ccccc2)cc1,?,.,.,.,.
O=[N+]([O-])c1c(NCCO)cc(N2CCN(Cc3ccc4c(c3)OCO4)CC2)c2nonc12,21µM,.,.,.,.
CS(=O)(=O)N(CC(=O)N1CCCCCC1)c1cccc(Br)c1,.,21µM,.,.,.
O=C(CCn1c(=O)sc2ccccc21)Nc1nccs1,?,.,.,.,.
O=C(NCCO)c1ccc(Oc2ccc(C(F)(F)F)cc2[N+](=O)[O-])cc1,.,.,.,.,.
Cn1c(=O)[nH]c(=O)c2c1nc(N1CCCCCC1)n2CCCSc1nc2ccccc2o1,23µM,?,.,.,.
SMILES,ELG1 repair inh,KB-V1 cytotox,KB-3-1 tox,MCF10A rereplic,SW480 rereplic
COc1cc2cc(-c3ccc(O)cc3O)nc(C)c2cc1OC,.,6.51µM,?,?,.
O=C(NC(CO)(CO)CO)c1coc(=O)c(Br)c1,?,.,.,3.26µM,7.31µM
CCn1c(-c2nonc2NC(=O)c2ccccc2)nc2ccccc21,.,?,.,.,.
CCCNC(=O)c1ccc(C2SCC(=O)N2Cc2ccccc2)cc1 (stereo not given),.,.,.,.,.
CNCCCC12CCC(c3ccccc31)c1ccccc12,.,?,?,?,?
CCN(C(=O)C(C)Sc1ccc(S(=O)(=O)N2CCN(C)CC2)cn1)c1ccccc1 (stereo not given),.,.,.,.,.
N#CCCN1CCN(Cc2cc(-c3ccccc3)ccc2O)CC1,?,21µM,.,?,.
C=CCNC(=O)c1ccc(C2SCC(=O)N2Cc2ccco2)cc1 (stereo not given),.,.,.,.,.
CCCOC(=O)c1cccc(Nc2nc(-c3cccnc3)nc3ccccc23)c1,13µM,?,?,?,?
